Unmarked numbers belong to inactive results. For some of these results: Results with a measured potency or affinity are listed apart. The source made the active and inactive calls. Unless noted, cut-off not given; nearly all actives show IC50 up to about 0.98 µM.
Each compound was assayed against 6-phosphogluconate dehydrogenase, decarboxylating (Homo sapiens) (UniProt P52209) (assay: 6PGD enzyme inhibitors, primary screen, biochemical, human, recombinant enzyme, NADPH absorbance (AID 1159550;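 active means at least 20% inhibition of 6-phosphogluconate dehydrogenase activity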)). Conditions: recombinant 6PGD, NADPH absorbance 341 nm; at 10 µM; hits give high values.
6-phosphogluconate dehydrogenase, decarboxylating (Homo sapiens), sequence (P52209 whole entry, looked up): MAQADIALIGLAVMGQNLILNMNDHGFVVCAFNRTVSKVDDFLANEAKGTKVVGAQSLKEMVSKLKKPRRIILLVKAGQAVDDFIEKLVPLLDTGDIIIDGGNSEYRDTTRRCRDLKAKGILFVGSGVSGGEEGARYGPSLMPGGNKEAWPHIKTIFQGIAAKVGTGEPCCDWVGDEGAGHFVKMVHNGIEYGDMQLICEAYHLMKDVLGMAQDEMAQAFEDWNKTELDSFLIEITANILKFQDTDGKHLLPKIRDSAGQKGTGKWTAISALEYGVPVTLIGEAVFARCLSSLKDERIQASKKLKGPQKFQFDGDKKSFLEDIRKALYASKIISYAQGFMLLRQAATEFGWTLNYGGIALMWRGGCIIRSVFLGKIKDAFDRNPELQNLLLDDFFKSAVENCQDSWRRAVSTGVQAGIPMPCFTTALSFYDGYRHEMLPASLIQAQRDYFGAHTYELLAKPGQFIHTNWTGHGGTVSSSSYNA

| SMILES | inhibition |
| --- | --- |
| CC1(C(=O)O)CCC2(C)CCC3(C)C(=CC(=O)C4C5(C)CCC(OC(=O)CCC(=O)O)C(C)(C)C5CCC43C)C2C1 (stereo not given) | 6.14% |
| CO[C@@H]1[C@@H](OC2OC(C)C(OC3CC(C)(O)C(O)C(C)O3)C(N(C)C)C2O)[C@@H](CC=O)C[C@@H](C)[C@@H](OC2CCC(N(C)C)C(C)O2)/C=C/C=C/C[C@@H](C)OC(=O)C[C@H]1O (stereo not given in full) | 5.19% |
| CNC1C(O)C(OC2C(N)CC(N)C(OC3OC(CN)=CCC3N)C2O)OCC1(C)O (stereo not given) | 0.544% |

The compounds below were run against Calcium-dependent protein kinase 1 (Plasmodium falciparum (isolate 3D7)) (UniProt P62344) (assay: PfCDPK1 kinase inhibitors, biochemical, TCAMS library (AID 1159585;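 further: inhibitors leave more ATP so luminescence rises with inhibition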)). Conditions: recombinant PfCDPK1, Kinase-Glo ATP depletion luminescence.
Calcium-dependent protein kinase 1 (Plasmodium falciparum (isolate 3D7)), sequence (P62344 whole entry, looked up): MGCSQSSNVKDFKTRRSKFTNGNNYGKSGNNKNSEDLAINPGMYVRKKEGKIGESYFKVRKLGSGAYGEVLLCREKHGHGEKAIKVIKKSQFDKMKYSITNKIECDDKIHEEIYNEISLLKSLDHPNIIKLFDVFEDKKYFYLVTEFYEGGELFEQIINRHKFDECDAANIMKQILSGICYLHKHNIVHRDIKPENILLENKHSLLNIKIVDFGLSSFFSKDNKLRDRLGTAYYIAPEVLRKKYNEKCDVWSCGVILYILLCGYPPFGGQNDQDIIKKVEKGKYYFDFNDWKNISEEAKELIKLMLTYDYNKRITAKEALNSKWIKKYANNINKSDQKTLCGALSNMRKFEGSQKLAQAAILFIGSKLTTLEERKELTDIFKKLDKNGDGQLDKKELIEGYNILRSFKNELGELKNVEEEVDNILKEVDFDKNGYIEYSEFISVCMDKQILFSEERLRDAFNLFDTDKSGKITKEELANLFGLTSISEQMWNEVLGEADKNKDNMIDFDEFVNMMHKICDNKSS

| SMILES | outcome |
| --- | --- |
| Cc1cccc2[nH]c(-c3cccc(-c4cccc(NC(=O)Cc5ccc[n+]([O-])c5)c4)c3)nc12 | inactive |
| c1cc2nc(CCCCc3nc4ccc(C5=N[C@@H]6CCCC[C@@H]6N5)cc4[nH]3)[nH]c2cc1C1=N[C@@H]2CCCC[C@@H]2N1 | inactive |
| C=CC[C@@H](C[C@H](O)[C@H](Cc1ccccc1)NC(=O)c1ccc(-c2cccnn2)cc1)C(=O)NC1CCCCC1 | inactive |
| COc1ccc(Nc2nc(N/N=C/c3cc(Br)c(O)cc3O)nc(Nc3ccc([N+](=O)[O-])cc3)n2)cc1 | inactive |
| COc1cc(/C=N/Nc2ccnc3cc(Cl)ccc23)ccc1O | inactive |
| CCn1c(/C=C/c2cc(Br)ccc2O)nc2ccccc2c1=O | inactive |
| c1cc2nc(CCCCCc3nc4ccc(C5=N[C@H]6CCCC[C@H]6N5)cc4[nH]3)[nH]c2cc1C1=N[C@H]2CCCC[C@H]2N1 | inactive |
| C=CC[C@@H](C[C@H](O)[C@H](Cc1ccccc1)NC(=O)c1ccc(-n2cccn2)cc1)C(=O)NC1CCCCC1 | inactive |
| C/C(=N\NC(N)=O)C1=C(O)C(c2ccccc2)N(C2CCCCC2)C1=O (stereo not given) | inactive |
| O/N=C1\CCc2cc(-c3nc(-c4ccc(OCCN5CCCCC5)cc4)[nH]c3-c3ccncc3)ccc21 | inactive |
| O/N=C1\CCc2cc(-c3cc(-c4ccc(OC5CCNCC5)cc4)oc3-c3ccncc3)ccc21 | inactive |
| Nc1ccc(-c2nc3cc(C4=N[C@@H]5CCCC[C@@H]5N4)ccc3o2)cc1[N+](=O)[O-] | inactive |
| Nc1cc(/C=C/c2ccc(O)cc2)nc2ccccc12 | inactive |
| O=[N+]([O-])c1ccc(-c2nc3ccc(C4=N[C@@H]5CCCC[C@@H]5N4)cc3[nH]2)cc1 | inactive |
| CC(C)C[C@H](C(=O)N[C@H](C(=O)Nc1nccs1)C(C)(C)C)[C@H](CCC(F)(F)F)N(O)C=O | inactive |
| Cc1cc(C)c2c(c1)/C(=N/O)CCN2 | inactive |
| CN(C)C[C@H](O)[C@H](c1ccccc1)c1ccc(Cl)cc1 | inactive |
| CC1CCC(C[C@H](C(=O)N[C@@H](CCC(=O)N2CCCCC2)C(=O)Nc2nccs2)[C@H](C(C)C)N(O)C=O)CC1 (stereo not given in full) | inactive |
| CCC[C@@H]([C@H](CC(C)C)C(=O)N[C@@H](CCCN=C(N)NS(C)(=O)=O)C(=O)Nc1nccs1)N(O)C=O | inactive |

| SMILES | outcome |
| --- | --- |
| C[C@@H]([C@H](CCCc1ccc(Cl)cc1)C(=O)N[C@H](C(=O)Nc1cccnc1)C(C)(C)C)N(O)C=O | inactive |
| COc1cc(/C=C(\C2=NC(=O)CS2)c2nc3cccnc3n2C)ccc1O | inactive |
| O=C(Cc1ccc[n+]([O-])c1)Nc1cccc(-c2cccc(-c3nc4ccc(F)cc4[nH]3)c2)c1 | inactive |
| CC[C@H](C)[C@H](NC(=O)[C@@H](CC1CCCCC1)[C@H](CC)N(O)C=O)C(=O)Nc1ccccn1 | inactive |
| Cc1cc(-c2cc(-c3ccc(OCCN(C)C)cc3)[nH]c2-c2ccc3c(c2)CC/C3=N\O)ccn1 | inactive |
| O=C(N/C=N/c1cc([N+](=O)[O-])c(-c2cccnc2)n1-c1ccc(O)cc1)c1ccccc1 | inactive |
| Oc1ccc2ccccc2c1/C=N/Nc1nc(Nc2ccccc2)nc(Nc2ccccc2)n1 | inactive |
| Oc1ccc2ccccc2c1/C=N/Nc1nc(Nc2ccccc2)nc(N2CCOCC2)n1 | inactive |
| O/N=C1\CCc2cc(-c3nc(-c4cccc(OCCNCc5ccc(F)cc5)c4)[nH]c3-c3ccncc3)ccc21 | inactive |
| COc1ccc(C2=[N+]([O-])c3ccccc3C2=O)cc1 | inactive |
| CCC[C@@H]([C@H](CC(C)C)C(=O)N[C@@H](CCCCNC(=O)OCc1ccccc1)C(=O)Nc1ncccn1)N(O)C=O | inactive |
| CCC[C@@H]([C@H](CC1CCCCC1)C(=O)N[C@H](C(=O)Nc1ccccn1)[C@H](C)CC)N(O)C=O | inactive |
| CO[C@H](C)[C@H](NC(=O)[C@@H](CC(C)C)[C@H](CCC(F)(F)F)N(O)C=O)C(=O)Nc1nccs1 | inactive |
| CCCO[C@H](C(=O)OC)[C@H](CC1Cc2ccccc2C1)C(=O)NCCC1=CCCCC1 | inactive |
| CC[C@@H]([C@H](CC(C)C)C(=O)N[C@@H](CCCCNC(=O)OCc1ccccc1)C(=O)Nc1ccccn1)N(O)C=O | inactive |
| Cc1cccc2[nH]c(-c3cccc(-c4ccc(NC(=O)Cc5ccc[n+]([O-])c5)cc4)c3)nc12 | inactive |
| O=C(N/N=C/c1nc2ccccc2[nH]1)c1cccc([N+](=O)[O-])c1 | inactive |
| COc1cc(-c2nc(-c3ccc4c(c3)CC/C4=N\O)c(-c3ccncc3)[nH]2)ccc1OCCN1CCCCC1 | inactive |
